Data from the supplement of paper PMC11732987, “Enantioselective OTUD7B fragment discovery through chemoproteomics screening and high-throughput optimisation” (Communications Chemistry, 2025).

How the values were obtained:
Test in all cases: log2 ratio of Biotin-Ahx-Ub-VS probe labelling (fragment/DMSO); higher = less target engagement (more negative = stronger competition), active = hit call of the paper (q ≤ 0.05, log2 ratio ≤ -1)
Conditions in all cases: compound concentration: 200 uM; treatment time: 3 h
[1] = biological target: T1, USP19 (UniProt O94966)
T1 sequence (whole entry): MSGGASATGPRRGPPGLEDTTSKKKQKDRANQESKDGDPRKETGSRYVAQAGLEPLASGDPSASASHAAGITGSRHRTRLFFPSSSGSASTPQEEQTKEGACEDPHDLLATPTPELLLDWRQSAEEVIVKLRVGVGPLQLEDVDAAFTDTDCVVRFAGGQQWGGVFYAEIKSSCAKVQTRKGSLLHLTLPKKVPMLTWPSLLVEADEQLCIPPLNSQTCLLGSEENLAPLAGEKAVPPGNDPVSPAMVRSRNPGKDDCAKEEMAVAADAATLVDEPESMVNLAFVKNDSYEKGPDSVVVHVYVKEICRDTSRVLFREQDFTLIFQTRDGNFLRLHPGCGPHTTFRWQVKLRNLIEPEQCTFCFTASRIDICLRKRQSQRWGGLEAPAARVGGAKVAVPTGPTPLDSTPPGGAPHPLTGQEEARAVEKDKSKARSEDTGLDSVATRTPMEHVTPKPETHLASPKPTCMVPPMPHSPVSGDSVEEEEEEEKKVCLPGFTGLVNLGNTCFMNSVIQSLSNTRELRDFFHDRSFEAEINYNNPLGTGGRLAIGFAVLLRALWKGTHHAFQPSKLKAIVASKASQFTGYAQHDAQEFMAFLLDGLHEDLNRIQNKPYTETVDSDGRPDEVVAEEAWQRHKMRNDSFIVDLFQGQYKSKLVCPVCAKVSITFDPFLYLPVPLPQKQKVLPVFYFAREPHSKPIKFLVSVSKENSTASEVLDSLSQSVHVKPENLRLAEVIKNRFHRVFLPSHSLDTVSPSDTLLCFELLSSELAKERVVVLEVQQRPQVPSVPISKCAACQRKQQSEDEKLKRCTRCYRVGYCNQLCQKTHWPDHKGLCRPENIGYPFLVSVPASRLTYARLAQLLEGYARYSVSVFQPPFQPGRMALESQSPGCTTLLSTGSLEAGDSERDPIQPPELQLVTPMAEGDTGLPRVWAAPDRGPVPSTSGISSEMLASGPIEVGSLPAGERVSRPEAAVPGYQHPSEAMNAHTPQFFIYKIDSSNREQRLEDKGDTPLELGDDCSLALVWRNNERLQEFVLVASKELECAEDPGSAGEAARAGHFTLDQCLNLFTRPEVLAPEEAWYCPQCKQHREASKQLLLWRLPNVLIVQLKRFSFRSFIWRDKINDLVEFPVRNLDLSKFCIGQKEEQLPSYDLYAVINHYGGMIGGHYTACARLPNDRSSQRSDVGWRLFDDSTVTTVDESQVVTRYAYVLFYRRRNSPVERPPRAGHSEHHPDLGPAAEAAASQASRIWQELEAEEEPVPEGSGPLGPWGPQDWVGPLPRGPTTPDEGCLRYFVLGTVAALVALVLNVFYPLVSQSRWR
How it was run: (§1)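 The table lists average log2 ratios of fragment over vehicle, from an unpaired t-test on global-median-normalised Spectronaut label-free quantities. Proteins with ≥2 unique peptides were used. Samples were HEK293T lysate (495 µg) treated in triplicate with fragment at 200 µM or vehicle for 3 h, then with Biotin-Ahx-Ub-VS (0.5 µM final) for 1 h, with labelled DUBs NeutrAvidin-enriched and run by diaPASEF LC-MS/MS.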

[2] = biological target: T2, USP22 (UniProt Q9UPT9)
T2 sequence (whole entry): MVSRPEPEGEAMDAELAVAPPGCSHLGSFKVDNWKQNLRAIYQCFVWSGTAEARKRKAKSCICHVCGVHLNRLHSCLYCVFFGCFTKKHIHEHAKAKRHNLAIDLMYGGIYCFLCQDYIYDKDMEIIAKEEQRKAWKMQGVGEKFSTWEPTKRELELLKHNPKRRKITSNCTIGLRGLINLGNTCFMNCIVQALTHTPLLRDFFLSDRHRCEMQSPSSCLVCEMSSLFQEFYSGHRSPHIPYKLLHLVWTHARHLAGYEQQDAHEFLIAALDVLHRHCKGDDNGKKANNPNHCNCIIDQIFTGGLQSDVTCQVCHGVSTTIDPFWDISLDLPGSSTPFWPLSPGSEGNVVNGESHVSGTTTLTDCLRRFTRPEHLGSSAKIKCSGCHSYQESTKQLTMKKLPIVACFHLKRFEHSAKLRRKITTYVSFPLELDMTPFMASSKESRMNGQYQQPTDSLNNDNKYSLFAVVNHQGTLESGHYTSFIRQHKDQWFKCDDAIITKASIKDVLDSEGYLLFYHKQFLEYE
How it was run: as §1

[3] = biological target: USP24 (UniProt Q9UPU5)
How it was run: as §1

[4] = biological target: T3, USP25 (UniProt Q9UHP3)
T3 sequence (whole entry): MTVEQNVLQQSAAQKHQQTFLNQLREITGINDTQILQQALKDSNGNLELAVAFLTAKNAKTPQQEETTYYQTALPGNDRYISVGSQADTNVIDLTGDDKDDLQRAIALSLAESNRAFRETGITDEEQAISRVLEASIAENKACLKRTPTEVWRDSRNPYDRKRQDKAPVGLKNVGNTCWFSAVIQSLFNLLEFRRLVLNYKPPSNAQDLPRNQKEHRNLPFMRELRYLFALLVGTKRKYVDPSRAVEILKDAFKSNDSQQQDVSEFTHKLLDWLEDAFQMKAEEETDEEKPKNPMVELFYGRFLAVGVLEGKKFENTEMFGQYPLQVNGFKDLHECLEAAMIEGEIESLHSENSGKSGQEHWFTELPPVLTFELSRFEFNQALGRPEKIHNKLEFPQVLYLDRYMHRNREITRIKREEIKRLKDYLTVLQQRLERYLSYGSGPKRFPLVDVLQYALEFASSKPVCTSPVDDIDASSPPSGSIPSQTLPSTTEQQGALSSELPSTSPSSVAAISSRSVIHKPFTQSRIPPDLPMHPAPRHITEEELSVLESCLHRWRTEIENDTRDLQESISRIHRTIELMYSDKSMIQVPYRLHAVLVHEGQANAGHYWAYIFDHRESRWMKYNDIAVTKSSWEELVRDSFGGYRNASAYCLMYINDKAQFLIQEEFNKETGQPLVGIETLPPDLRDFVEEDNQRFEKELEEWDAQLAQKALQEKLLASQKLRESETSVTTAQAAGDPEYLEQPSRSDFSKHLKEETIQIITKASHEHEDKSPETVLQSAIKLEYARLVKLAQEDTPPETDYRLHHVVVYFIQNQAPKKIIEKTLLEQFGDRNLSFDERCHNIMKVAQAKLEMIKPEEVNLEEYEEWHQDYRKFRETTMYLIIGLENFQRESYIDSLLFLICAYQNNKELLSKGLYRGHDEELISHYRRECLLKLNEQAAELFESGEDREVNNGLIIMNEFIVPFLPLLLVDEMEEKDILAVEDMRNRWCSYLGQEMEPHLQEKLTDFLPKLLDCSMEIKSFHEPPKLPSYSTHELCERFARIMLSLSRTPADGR
How it was run: as §1

[5] = biological target: T4, USP28 (UniProt Q96RU2)
T4 sequence (whole entry): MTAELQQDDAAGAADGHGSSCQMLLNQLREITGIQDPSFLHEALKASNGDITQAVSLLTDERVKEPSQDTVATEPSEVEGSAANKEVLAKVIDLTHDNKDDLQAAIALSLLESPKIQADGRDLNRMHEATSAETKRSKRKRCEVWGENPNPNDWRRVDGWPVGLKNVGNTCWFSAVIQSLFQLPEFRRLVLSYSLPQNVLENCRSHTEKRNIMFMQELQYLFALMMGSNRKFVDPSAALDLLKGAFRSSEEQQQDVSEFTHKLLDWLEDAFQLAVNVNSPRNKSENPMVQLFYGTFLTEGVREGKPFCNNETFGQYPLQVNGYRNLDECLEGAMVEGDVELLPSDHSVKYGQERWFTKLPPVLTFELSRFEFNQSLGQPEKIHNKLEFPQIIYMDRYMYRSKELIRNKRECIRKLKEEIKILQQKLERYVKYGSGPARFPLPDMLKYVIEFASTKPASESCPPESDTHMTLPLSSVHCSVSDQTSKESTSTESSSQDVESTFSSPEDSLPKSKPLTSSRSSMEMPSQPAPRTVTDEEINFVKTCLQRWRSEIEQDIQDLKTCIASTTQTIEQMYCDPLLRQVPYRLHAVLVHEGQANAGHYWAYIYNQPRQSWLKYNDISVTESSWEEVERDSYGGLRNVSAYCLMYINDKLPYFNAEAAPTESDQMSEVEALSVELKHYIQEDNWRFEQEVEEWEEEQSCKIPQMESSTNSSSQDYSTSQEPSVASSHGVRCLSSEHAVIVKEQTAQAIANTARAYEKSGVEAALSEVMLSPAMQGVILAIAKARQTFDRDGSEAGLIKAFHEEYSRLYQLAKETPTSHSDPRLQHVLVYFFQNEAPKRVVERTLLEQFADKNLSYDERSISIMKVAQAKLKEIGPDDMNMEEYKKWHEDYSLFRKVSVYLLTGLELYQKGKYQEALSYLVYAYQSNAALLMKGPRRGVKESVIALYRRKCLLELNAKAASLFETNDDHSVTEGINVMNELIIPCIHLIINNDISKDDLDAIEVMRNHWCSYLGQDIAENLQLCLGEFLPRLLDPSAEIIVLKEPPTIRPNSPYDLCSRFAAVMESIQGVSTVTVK
How it was run: as §1

Measured: log2 ratio of Biotin-Ahx-Ub-VS probe labelling

Sequence of USP24 (Q9UPU5 whole entry): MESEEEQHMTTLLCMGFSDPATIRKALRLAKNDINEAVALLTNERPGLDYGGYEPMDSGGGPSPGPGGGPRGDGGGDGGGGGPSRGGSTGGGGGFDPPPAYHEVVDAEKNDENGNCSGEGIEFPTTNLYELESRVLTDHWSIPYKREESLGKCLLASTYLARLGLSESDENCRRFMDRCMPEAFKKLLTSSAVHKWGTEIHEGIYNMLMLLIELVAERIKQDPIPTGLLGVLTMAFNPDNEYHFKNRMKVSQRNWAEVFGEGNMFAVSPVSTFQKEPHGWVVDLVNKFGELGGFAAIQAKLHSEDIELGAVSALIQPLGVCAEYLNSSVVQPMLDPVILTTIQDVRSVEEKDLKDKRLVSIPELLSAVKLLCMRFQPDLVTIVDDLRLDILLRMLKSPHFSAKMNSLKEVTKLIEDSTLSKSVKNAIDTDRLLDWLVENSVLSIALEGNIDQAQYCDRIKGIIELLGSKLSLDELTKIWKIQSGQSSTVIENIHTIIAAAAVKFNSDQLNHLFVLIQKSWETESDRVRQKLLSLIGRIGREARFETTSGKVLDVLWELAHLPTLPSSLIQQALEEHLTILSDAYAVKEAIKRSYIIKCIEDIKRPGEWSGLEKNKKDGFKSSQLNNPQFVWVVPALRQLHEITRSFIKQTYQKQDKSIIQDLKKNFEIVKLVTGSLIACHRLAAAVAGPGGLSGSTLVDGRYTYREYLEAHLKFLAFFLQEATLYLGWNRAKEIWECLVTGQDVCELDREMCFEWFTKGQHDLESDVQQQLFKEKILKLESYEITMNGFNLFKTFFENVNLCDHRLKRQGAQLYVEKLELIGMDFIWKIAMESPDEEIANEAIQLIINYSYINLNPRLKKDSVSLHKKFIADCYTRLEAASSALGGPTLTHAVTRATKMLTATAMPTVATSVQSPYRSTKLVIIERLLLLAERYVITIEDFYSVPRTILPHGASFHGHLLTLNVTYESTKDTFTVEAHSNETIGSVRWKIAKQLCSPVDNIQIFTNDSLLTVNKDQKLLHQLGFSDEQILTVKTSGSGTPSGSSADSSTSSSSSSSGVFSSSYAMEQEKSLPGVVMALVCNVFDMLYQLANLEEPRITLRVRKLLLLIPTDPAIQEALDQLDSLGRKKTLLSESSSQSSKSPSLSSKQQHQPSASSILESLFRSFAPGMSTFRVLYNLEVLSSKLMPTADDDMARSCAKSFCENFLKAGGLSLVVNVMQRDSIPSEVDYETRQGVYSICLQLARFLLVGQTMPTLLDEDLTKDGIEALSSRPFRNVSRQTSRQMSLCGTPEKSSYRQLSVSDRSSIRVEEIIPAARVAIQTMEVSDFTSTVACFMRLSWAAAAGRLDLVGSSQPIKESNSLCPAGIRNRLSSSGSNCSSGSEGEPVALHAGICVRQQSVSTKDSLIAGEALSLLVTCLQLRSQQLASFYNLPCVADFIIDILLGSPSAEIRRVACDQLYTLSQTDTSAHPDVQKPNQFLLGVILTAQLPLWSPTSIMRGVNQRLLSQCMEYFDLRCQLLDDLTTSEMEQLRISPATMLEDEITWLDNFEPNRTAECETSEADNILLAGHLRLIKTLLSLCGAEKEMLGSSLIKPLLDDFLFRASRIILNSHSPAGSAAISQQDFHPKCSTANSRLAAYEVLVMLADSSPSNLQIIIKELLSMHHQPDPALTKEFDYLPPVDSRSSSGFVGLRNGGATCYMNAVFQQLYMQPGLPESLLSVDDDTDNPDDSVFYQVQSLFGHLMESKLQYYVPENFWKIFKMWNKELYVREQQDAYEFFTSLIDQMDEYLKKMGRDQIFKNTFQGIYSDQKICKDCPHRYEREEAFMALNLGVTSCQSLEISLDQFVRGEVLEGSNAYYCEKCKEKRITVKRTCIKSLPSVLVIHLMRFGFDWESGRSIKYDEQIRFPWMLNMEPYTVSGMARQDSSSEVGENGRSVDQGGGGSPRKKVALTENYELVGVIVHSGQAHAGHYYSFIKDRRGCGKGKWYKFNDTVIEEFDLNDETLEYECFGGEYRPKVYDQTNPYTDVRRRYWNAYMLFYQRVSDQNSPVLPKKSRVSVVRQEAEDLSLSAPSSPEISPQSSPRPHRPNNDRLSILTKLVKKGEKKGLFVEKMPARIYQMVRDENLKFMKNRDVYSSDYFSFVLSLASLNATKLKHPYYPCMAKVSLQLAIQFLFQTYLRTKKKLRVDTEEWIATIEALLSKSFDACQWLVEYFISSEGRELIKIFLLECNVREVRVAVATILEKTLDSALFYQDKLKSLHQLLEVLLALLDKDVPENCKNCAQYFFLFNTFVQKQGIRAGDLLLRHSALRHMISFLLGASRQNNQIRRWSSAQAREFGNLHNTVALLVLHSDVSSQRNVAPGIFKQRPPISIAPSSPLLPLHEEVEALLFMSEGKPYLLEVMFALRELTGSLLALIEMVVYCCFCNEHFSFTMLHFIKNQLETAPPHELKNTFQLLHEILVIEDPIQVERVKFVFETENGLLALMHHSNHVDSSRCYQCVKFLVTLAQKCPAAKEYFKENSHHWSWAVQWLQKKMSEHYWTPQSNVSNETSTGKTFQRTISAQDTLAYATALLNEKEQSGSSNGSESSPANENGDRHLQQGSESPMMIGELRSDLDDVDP

Cc1noc(C)c1CNC(=O)CCl
inactive: [1] -0.666 | [2] -0.912 | [3] -0.8 | [4] -0.554 | [5] -0.971
